Source: ChEMBL document CHEMBL3988442, “University of Dundee, Small-Polar-MMV Screening Library” (2021)
For part of these data: Entries with a potency or affinity are not part of this list.

What was measured:
Set-up in all cases: scale not given: direction of the effect not stated beside the values
[1] = target: Protein translocase subunit SecA (Escherichia coli (strain K12)) (UniProt P10408); assay: Assay to Identify E. coli SecA ATPase Inhibitors; format: functional; conditions: 30 µM
[2] = target: T1, Ubiquitin-activating enzyme e1, putative (Leishmania donovani (strain BPK282A1)) (UniProt E9BSI1); assay: Leishmania donovani Ubiquitin Activating Enzyme (LdE1); format: functional; conditions: 30 µM
T1 sequence (whole entry): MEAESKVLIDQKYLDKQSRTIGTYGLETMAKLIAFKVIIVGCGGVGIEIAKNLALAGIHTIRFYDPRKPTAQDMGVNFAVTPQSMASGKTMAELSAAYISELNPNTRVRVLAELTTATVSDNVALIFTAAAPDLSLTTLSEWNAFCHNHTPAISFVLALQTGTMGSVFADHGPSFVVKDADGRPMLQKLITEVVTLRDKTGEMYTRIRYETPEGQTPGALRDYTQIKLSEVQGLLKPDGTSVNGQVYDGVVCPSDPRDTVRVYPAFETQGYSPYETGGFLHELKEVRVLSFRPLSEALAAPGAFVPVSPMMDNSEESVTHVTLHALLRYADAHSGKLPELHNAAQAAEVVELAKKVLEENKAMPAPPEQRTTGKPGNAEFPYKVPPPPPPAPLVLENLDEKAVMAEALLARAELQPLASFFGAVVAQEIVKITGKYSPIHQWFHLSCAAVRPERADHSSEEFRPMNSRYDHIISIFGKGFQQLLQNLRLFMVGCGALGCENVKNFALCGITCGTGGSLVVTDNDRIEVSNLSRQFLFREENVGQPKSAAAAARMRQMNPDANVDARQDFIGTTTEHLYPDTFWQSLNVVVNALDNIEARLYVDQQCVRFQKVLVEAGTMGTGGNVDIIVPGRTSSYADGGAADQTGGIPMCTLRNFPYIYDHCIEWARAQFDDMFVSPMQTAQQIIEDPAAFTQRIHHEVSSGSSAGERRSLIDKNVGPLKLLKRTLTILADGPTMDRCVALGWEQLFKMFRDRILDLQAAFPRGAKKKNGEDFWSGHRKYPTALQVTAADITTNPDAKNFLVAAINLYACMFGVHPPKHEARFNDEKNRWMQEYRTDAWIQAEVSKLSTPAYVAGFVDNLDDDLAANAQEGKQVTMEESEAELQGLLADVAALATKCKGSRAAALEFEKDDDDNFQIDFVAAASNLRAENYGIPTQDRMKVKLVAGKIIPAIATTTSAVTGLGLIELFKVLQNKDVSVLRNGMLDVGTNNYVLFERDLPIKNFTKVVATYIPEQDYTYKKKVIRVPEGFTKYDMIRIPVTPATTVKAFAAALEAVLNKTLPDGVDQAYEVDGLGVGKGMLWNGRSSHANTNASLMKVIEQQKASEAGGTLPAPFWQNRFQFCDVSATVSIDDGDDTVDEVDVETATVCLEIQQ

[3] = target: AMP-activated protein kinase, AMPK (Homo sapiens) (UniProt P54646+O43741+P54619+Q9UGJ0+Q9Y478+Q13131+Q9UGI9); assay: AMP-dependent Kinase enzyme assay. An in vitro enzyme assay that detects ADP turnover that is directly proportional to AMPK activity. This uses naive AMPK that is activated during the assay with MK-8722; format: functional; conditions: 30 µM
[4] = target: Sialic acid-binding Ig-like lectin 9 (Homo sapiens) (UniProt Q9Y336); assay: Hs-Siglec9 ALPHAscreen SOP 20170721; conditions: 10 µM
[5] = tested on: Trypanosoma cruzi; assay: Trypanosoma cruzi phosphomannomutase and mannose-1-phosphate guanylyltransferase assay; format: functional; conditions: 10 µM
[6] = target: T2, Arginase-2, mitochondrial (Homo sapiens) (UniProt P78540); assay: in vitro enzyme assay to detect the production of urea directly proportional to the activity of Arginase II; format: functional; conditions: 33.3 µM; also: in the data most compounds retested in dose-response had high values
T2 sequence (whole entry): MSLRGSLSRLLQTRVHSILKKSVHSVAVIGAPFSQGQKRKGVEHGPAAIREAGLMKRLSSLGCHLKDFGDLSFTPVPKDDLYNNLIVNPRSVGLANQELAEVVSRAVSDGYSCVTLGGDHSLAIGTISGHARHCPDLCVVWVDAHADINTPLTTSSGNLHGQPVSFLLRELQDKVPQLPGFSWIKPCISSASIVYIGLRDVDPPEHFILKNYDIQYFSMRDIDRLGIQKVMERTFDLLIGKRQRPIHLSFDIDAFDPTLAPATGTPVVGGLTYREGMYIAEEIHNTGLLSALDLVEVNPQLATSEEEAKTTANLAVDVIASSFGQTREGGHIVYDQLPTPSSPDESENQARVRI

[7] = target: T3, Proteasome subunit beta (Trypanosoma cruzi) (UniProt O96673); assay: Trypanosoma cruzi proteasome chymotrypsin-like activity (TcProtChymo) assay.; also: in the data most compounds retested in dose-response had high values; format: functional; conditions: 9.37 µM
T3 sequence (whole entry): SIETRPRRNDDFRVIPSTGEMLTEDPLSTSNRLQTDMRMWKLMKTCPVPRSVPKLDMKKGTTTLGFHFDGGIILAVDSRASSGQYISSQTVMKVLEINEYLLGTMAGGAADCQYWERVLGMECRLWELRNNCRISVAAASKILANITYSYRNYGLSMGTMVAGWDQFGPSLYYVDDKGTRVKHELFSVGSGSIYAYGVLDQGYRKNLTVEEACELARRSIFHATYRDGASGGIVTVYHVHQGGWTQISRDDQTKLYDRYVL

[8] = species: Homo sapiens; assay: To identify inhibition of the IFN signalling (Jak-Stat) pathway via expression of an eGFP reporter gene under the control of an IFN-stimulated response element (ISRE) containing MxA promoter.; format: functional; conditions: 30 µM
[9] = target: T4, Tyrosyl-tRNA synthetase, putative (Trypanosoma cruzi (strain CL Brener)) (UniProt Q4DSP6); assay: Trypanosoma cruzi tyrosyl tRNA synthetase (TcYRS) _High Tyrosine SOP; format: functional; conditions: 30 µM; also: in the data most compounds retested in dose-response had high values
T4 sequence (whole entry): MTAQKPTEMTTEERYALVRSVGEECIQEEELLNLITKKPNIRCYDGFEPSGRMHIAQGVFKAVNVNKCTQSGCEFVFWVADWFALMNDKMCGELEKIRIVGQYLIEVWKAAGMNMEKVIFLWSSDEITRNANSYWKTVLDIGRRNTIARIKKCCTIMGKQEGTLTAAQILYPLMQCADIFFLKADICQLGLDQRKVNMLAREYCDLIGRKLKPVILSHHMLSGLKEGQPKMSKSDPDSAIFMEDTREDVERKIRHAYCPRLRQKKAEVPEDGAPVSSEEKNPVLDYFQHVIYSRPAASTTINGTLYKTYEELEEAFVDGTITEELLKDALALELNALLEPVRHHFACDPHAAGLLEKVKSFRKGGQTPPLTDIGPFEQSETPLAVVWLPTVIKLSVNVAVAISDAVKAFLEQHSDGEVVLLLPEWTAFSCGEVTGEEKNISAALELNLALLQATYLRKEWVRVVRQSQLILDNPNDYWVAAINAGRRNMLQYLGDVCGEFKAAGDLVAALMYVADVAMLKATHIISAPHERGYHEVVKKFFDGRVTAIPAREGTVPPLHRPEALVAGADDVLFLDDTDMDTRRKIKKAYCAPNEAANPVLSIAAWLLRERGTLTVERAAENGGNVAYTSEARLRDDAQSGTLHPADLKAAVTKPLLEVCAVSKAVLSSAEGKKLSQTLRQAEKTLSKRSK

[10] = target: T4, Tyrosyl-tRNA synthetase, putative (Trypanosoma cruzi (strain CL Brener)); assay: Trypanosoma cruzi tyrosyl tRNA synthetase (TcYRS) SOP; format: functional; conditions: 30 µM
[11] = target: Chromo domain-containing protein 1 (Saccharomyces cerevisiae (strain ATCC 204508 / S288c) (Baker's yeast)) (UniProt P32657); assay: ScCHD-1 Enzyme Inhibition Assay; format: functional; conditions: 30 µM; also: in the data most compounds retested in dose-response had high values
Sequence of Chromo domain-containing protein 1 (Saccharomyces cerevisiae (strain ATCC 204508 / S288c) (Baker's yeast)) (P32657 whole entry, the tested form may be a part): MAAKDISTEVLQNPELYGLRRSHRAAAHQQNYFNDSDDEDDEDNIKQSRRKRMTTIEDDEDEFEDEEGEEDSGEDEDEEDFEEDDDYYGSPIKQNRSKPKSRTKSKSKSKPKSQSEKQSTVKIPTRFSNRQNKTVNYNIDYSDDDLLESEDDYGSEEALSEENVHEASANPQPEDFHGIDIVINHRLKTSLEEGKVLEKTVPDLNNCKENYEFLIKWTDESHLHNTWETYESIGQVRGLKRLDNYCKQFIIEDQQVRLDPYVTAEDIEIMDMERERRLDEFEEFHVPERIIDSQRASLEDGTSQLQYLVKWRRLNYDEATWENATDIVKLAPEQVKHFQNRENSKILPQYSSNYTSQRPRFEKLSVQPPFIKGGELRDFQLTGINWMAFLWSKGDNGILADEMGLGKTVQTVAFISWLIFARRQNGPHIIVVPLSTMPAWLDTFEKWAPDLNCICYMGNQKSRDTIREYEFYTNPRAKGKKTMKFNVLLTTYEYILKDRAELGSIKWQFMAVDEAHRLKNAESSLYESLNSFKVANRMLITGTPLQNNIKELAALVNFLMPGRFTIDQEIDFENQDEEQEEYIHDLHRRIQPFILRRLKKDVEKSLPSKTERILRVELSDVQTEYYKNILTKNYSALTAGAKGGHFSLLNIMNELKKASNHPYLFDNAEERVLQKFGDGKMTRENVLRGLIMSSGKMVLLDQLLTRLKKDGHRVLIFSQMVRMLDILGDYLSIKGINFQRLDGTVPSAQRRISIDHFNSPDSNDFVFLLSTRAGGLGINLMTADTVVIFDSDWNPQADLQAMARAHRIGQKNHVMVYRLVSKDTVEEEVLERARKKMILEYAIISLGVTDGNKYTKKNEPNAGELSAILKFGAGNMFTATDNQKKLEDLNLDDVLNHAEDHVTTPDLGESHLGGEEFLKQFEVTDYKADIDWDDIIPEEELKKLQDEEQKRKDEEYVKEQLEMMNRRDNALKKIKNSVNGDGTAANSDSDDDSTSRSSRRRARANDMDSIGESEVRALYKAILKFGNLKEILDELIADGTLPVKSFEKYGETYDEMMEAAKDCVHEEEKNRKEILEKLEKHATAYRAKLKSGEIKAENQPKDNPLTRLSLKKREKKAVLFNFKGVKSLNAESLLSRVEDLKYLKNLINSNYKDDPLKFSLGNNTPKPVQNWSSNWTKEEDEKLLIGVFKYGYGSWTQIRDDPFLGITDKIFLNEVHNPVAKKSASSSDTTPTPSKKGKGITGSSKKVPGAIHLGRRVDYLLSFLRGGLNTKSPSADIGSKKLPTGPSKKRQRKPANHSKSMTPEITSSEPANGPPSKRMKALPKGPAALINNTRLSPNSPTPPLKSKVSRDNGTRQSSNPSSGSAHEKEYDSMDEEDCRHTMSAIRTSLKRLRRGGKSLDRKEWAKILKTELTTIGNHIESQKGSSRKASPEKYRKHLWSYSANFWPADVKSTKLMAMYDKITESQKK

Sequence of Protein translocase subunit SecA (Escherichia coli (strain K12)) (P10408 whole entry): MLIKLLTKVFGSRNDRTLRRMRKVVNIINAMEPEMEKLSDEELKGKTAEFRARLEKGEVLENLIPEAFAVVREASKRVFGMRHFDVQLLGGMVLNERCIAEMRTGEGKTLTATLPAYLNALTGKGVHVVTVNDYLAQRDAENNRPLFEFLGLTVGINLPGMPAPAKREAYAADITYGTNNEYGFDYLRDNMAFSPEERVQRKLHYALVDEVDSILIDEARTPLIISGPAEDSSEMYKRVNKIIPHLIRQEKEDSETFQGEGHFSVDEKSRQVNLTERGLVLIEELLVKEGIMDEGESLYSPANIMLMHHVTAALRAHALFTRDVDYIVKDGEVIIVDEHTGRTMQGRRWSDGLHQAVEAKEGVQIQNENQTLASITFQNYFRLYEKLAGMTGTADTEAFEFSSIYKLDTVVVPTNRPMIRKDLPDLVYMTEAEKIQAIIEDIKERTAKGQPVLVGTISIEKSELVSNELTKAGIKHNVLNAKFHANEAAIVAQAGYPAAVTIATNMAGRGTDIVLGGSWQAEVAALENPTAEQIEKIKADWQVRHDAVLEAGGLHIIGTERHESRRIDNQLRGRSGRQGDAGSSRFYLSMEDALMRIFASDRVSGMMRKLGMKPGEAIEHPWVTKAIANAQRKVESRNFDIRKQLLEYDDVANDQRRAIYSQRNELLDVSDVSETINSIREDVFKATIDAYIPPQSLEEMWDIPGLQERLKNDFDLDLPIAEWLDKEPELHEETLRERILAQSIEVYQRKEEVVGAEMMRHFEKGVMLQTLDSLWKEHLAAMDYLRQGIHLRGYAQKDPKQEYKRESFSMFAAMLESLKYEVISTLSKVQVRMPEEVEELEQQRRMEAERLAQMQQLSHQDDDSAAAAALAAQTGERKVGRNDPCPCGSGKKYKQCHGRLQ
Sequence of Sialic acid-binding Ig-like lectin 9 (Homo sapiens) (Q9Y336 whole entry): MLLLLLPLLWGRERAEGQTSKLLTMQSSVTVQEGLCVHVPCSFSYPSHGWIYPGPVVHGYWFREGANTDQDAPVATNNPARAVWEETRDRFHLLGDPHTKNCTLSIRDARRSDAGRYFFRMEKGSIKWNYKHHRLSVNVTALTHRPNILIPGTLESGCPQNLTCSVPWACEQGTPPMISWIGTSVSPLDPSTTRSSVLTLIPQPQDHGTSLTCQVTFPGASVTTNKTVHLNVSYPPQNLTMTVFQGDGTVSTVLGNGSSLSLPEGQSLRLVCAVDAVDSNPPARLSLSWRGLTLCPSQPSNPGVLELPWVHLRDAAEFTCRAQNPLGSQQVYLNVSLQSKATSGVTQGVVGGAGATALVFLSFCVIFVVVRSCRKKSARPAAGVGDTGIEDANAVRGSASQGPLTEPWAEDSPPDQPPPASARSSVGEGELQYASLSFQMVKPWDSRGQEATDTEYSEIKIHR

SMILES	Percent Effect [1]	Percent Effect [2]	Percent Effect [3]	Percent Effect [4]	Percent Effect [5]	Percent Effect [6]	Percent Effect [7]	Percent Effect [8]	Percent Effect [9]	Percent Effect [10]	Percent Effect [11]
CCc1nnc2n1CCN(Cc1ccc(C(=O)N3CCCC3)cc1)C2	-2.96%	13.5%	2.51%	-7.2%	-2.69%	-4.25%	12.8%	17.1%	6.93%	15.8%	-4.5%
O=C(Nc1ccc(CCN2CCC(O)CC2)cc1)Nc1cccnc1	-1.45%	5.41%	-3.72%	8.33%	-1.54%	-1.91%	18.4%	8.03%	6.88%	4.88%	-3.57%
CCN1CCN(Cc2ccnc(-c3cccnc3)n2)CC1	-8.52%	20.3%	0.102%	1.94%	-0.79%	-1.62%	15.3%	-6.28%	4.3%	16.9%	-29.4%
CN(C)C(=O)COCc1cncc2c1CCN(Cc1nccn1C)C2	-2.93%	7.79%	3.61%	17.4%	7.18%	-106%	3%	20.9%	6.45%	13.6%	0.222%
NC(=O)NCC(=O)N1C[C@H]2CC[C@@H]1CN(C1Cc3ccccc3C1)C2	-3.92%	10.8%	-25.8%	17.9%	-0.88%	-3.23%	14%	3.96%	5.38%	13.6%	-4.63%
COC(=O)CN1CC(c2nc(Cc3ccccc3)no2)C1	-5.1%	13.7%	-3.81%	14.3%	2.35%	2.27%	11.9%	12.4%	8.6%	15%	-6.9%
Cc1ccc2cc(CNCCCN3CCOCC3)c(=O)[nH]c2c1	-3.73%	4.05%	11.3%	5.46%	0.395%	-0.696%	6.08%	12%	5.38%	9.09%	-7.66%
Cc1ncccc1OC1(C(=O)NCCNc2ccccc2)CCNCC1	-3.81%	2.7%	-15.1%	6.77%	3.48%	-1.91%	5.86%	20.1%	5.82%	9.76%	-4.02%
COCCCNC(=O)CN(C)C(=O)c1cc(C)sc1C	-3.23%	-359%	0.833%	1.88%	-4.55%	-1.66%	4.67%	14.8%	5.94%	15.8%	-1.76%
O=C1NC2(CCN(C(=O)c3ccccc3)CC2)CC1c1cccnc1 (stereo unspecified)	-4.51%	-2.74%	-3.55%	5.92%	9.32%	-6.39%	2.65%	-28.6%	6.25%	13.6%	-2.24%
Cc1cnn(CC2CCCN2C(=O)Cc2n[nH]c3ccccc23)c1 (stereo unspecified)	-5.48%	10.1%	14%	7.2%	2.17%	7.61%	-0.0819%	10.1%	8.37%	11.4%	-3.88%
CN(C)[C@@H]1CCN(C(=O)NC2CCCC2)[C@H]1Cc1cnn(C)c1	-4.9%	2.67%	-90.2%	5.44%	-0.197%	2.1%	7.84%	-0.845%	1.06%	-3.85%	1.31%
CCc1n[nH]c(C2CN(C(=O)CCc3cccs3)CCO2)n1 (stereo unspecified)	-5.44%	11.4%	-4.01%	-7.1%	1.74%	0.645%	8.23%	1.68%	4.17%	12.7%	-38.8%
CCC(CNC(=O)c1ccc(=O)[nH]n1)N1CCc2ccccc2C1 (stereo unspecified)	0.395%	13.5%	-10.4%	10.4%	3.48%	11.4%	17.9%	2.58%	7.94%	12.2%	-3.16%
CC(NC(=O)N(C)Cc1ccsc1)c1ccc2c(c1)NC(=O)CO2 (stereo unspecified)	-2.37%	13.2%	0.427%	7.9%	6.39%	1.15%	8.52%	9.49%	5.39%	19.5%	-10.1%
Cn1cc(CN2CCn3cc(CNC(=O)c4cccn4C)nc3C2)cn1	-0.61%	0%	12.6%	0.00498%	-0.394%	-0.699%	-4.32%	3.52%	4.25%	6.41%	5.91%
Cc1ccc(C2C3=C(COC3=O)Nc3[nH]nc(C)c32)cc1C (stereo unspecified)	-2.97%	9.33%	12.5%	-3.88%	-4.71%	-4.75%	10.7%	30.1%	-22.2%	-23.1%	-11.7%
COc1c(CNCc2cccc(CN(C)C)c2)c(C)nn1C	-7.85%	10.8%	-5.13%	6.33%	-2.17%	-4.01%	-0.36%	13.9%	4.43%	6.17%	-5.81%
CNc1nc(C)c(C(=O)N2CCCCC2CN2CCCCCC2)s1 (stereo unspecified)	-4.61%	21.3%	-1.92%	0.892%	3.74%	-1.63%	8.72%	-1.85%	11.7%	19.2%	-9.37%
C=Cc1ccc(C(=O)N2CCCC(Nc3ccc(F)cc3)C2)cc1 (stereo unspecified)	-3.33%	8.11%	2.02%	27.7%	7.72%	0.952%	3.97%	2.82%	2.65%	19.5%	-11.2%
Cc1csc(CN2CC[C@H]3C[C@H](c4nnc(C)[nH]4)O[C@@H]3C2)n1	1.54%	16.4%	0.599%	0.797%	-0.397%	2.4%	9.33%	17.3%	3.12%	-102%	-5.22%
